PubChem BioAssay (NCATS)
Inconclusive results are not listed. Where a call stands in place of a potency, no number is given. The source made the active and inactive calls. Unless noted, calls come from the whole dose curve; as a rule, active = well fitted curve in the direction sought with a large enough effect; inconclusive = small, poorly fitted or top-dose-only effect, or another doubt; inactive = no such curve, though single readings can be large; an effect the other way counts as inactive or inconclusive.

Columns and labels:
[1] = qHTS for Inhibitors of Plasmodium falciparum (HB3) proliferation (AID 504318); note: nearly all actives have a fitted effect of over 60% in size
Procedure, shortened: (§1)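 Parasite growth measured as SYBR Green DNA fluorescence (ex 485, em 535 nm) after overnight lysis following 72 h culture at 37 °C, 0.3% parasitemia, 2.5% hematocrit. Values normalized against DMSO and 0.29 uM artemisinin controls, with plate-stack correction.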

[2] = target: Atrial natriuretic peptide receptor 1 (Homo sapiens) (UniProt P16066); assay: Natriuretic polypeptide receptor (hNpr1) antagonism - Pilot CMLD screen (AID 1347052; calls by dose curve;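 note: cGMP level read as GloSensor luciferase luminescence after agonist stimulation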)
[3] = qHTS for Inhibitors of Plasmodium falciparum (CP250) proliferation (AID 504320)
Procedure, shortened: as §1

[4] = target: Furin (Homo sapiens) (UniProt P09958); assay: Furin counterscreen qHTS for Zika virus inhibitors (AID 1347149); note: nearly all actives have a fitted effect of over 70% in size
Procedure, shortened: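 Counterscreen measures cleavage of 2 microM BOC-RVRR-AMC, below its ~15 microM Km, by 5 nM full-length human furin at pH 7.0 after a 15-min compound preincubation. Inhibition derives from the 15-min fluorescence increase at 37C.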
Potency is the fitted concentration of half-maximal effect.

Chain of Furin (Homo sapiens) (P09958 whole entry, looked up): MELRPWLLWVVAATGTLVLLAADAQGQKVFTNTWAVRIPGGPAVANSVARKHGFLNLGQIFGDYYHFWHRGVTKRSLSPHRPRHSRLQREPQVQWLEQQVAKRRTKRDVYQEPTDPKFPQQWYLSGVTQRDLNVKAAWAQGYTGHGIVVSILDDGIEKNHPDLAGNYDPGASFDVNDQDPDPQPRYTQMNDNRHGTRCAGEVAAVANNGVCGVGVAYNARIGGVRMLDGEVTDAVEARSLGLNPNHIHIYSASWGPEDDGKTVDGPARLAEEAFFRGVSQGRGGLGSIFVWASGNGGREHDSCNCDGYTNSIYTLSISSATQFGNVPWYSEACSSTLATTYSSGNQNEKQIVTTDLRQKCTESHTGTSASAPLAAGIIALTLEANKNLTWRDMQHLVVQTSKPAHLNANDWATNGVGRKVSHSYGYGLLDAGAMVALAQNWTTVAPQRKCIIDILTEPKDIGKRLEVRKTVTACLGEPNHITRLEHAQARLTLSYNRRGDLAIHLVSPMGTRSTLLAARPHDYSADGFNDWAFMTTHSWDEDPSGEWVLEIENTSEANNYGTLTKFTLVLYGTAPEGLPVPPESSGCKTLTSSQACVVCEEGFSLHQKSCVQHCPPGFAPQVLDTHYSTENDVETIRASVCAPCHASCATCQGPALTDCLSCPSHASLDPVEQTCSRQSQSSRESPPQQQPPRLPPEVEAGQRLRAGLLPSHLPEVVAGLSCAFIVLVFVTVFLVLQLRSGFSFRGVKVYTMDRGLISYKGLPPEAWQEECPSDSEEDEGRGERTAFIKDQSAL
Chain of Atrial natriuretic peptide receptor 1 (Homo sapiens) (P16066 whole entry, looked up): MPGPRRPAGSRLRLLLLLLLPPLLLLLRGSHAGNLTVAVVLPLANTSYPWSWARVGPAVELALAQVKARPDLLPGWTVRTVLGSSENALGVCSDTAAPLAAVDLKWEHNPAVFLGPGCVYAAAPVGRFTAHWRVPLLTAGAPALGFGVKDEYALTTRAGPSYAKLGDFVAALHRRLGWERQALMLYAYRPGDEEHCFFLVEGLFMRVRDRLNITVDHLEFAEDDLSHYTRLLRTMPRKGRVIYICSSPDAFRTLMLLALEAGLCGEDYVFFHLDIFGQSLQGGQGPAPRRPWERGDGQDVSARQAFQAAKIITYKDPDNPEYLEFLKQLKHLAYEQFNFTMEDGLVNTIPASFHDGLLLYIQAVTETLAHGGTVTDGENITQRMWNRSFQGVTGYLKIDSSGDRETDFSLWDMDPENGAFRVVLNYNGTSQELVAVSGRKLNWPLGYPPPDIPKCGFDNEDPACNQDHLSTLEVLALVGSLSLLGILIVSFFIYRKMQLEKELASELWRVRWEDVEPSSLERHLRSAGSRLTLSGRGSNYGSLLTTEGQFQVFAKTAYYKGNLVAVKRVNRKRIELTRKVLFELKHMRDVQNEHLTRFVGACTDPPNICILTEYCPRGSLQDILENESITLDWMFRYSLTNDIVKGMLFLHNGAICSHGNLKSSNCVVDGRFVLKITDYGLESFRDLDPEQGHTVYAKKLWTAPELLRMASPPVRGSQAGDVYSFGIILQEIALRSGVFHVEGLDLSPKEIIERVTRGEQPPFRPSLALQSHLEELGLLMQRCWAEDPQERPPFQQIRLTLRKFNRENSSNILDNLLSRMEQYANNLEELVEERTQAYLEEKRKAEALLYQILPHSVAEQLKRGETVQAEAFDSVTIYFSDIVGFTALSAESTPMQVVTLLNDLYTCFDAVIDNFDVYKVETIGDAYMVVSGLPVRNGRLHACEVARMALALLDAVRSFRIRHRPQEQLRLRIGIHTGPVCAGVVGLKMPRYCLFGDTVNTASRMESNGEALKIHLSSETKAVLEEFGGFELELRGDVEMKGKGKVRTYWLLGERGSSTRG

Compound | Potency [1] | Potency [2] | Potency [3] | Potency [4]
COC1=C(C(=O)c2ccccc2)C(=O)[C@@]2(CC=C(C)C)C[C@@H]([S+](=O)([O-])c3ccccc3)C(C)(C)[C@@]1(CC=C(C)C)C2=O | 1900 nM (active) | inactive |  | 
COc1cc2c(cc1OC)[C@@H]1O[C@](CCCCN3C(=O)c4ccccc4C3=O)(C2)Oc2c1c(=O)oc1ccc(F)cc21 |  | inactive | inactive | 
C[C@H]1CC[C@H]2C(=O)N(Cc3ccc(Cl)cc3)C[C@H](O)CN2[C@H]1c1ccc(Br)cc1 |  | inactive | inactive | 
COC(=O)CC1c2ccccc2C=C(C=Cc2ccc3c(c2)OCO3)N1C(=O)OC (centres undefined) | 1690 nM (active) | inactive |  | 
COC(=O)C1=C(C)N(Cc2ccccc2)C(=O)NC1CCc1ccccc1 (centres undefined) | inactive | inactive | inactive | 
C[C@H]1Cc2c(COc3ccccc3)nc3c(c2CO1)CN(C(=O)c1cc(I)ccc1F)CC3 |  | inactive | inactive | 
COC(=O)C1=C(C)N(Cc2ccccc2)C(=NCc2ccccc2)NC1c1ccccc1 (centres undefined) | inactive | inactive | inactive | 
COC(=O)C1=C(C(=O)OC)[C@@H]2N(C)c3ccccc3[C@@]23C[C@@H](C(=O)OC)N(C(=O)NC2CCCC2)C3=N1 | inactive | inactive |  | 
CCN1C(=NCc2ccccc2)NC(c2cccc(C(F)(F)F)c2)C(C(=O)OC)=C1C (centres undefined) | inactive | inactive | inactive | 
C[C@@H]1CC[C@H]2C(=O)O[C@@H](COc3ccc(C(C)(C)C)cc3)CN2[C@@H]1c1ccc(Br)cc1 | 1690 nM (active) | inactive | 1510 nM (active) | 
COc1cc2c(cc1OC)[C@@H]1O[C@](c3ccsc3)(C2)OC2=C1C(=O)CC(C)(C)C2 |  | inactive | inactive | 
O=C1N(Cc2ccc(F)cc2)c2ccccc2[C@@]12O[C@H](COc1ccccc1)CC1CCCC12 (some centres undefined) | inactive | inactive | inactive | 
CC(=O)O[C@@H]1C(CO[Si](C)(C)C(C)(C)C)=C(Br)C(=O)[C@@H]2O[C@]12C | inactive | inactive | inactive | 
O=C1N(CC2CC2)c2cccc(Br)c2[C@@]12O[C@H](COc1ccccc1)CC1=CCCC12 (some centres undefined) |  | inactive | inactive | 
CCCCCCCc1cc2ccccc2c2c(C(=O)OC)c(C)c(C(=O)OC)n12 | inactive | 944 nM (active) | inactive | 
CCOC(=O)CN1C(=O)[C@]2(OC[C@@H]3Cc4ccccc4[C@H]3C=C2C)c2ccccc21 |  | inactive | inactive | 
CCN1C(N(C)CCc2c[nH]c3ccccc23)=NC(c2cccc(C(F)(F)F)c2)C(C(=O)OC)=C1C (centres undefined) | inactive | inactive | inactive | 
C[C@]12C[C@@](C)(C=C1C=Cc1ccc(F)cc1)C(=O)C[C@H]2c1ccc(F)cc1 | 1690 nM (active) | inactive |  | 
C[C@@H]1CC[C@H]2C(=O)N(CC3CCCCC3)C[C@H](O)CN2[C@@H]1c1ccc(Br)cc1 |  | inactive | inactive | 
CCN1C(=NCCc2ccccn2)NC(c2cccs2)C(C(=O)OC)=C1C (centres undefined) | inactive | inactive | inactive | 
C[C@@H]1C[C@H]2[C@@H](C)C(=O)N3[C@@H](C[C@@H](C)[C@@H]3c3ccccc3)[C@@H](C)C(=O)N2[C@H]1c1ccccc1 | inactive | inactive | inactive | 
CC12C=C(C=Cc3ccccc3)C(C)(C1)C(c1ccccc1)CC2=O (centres undefined) |  | inactive | inactive | 

Compound | Potency [1] | Potency [2] | Potency [3] | Potency [4]
C=CCN1c2ccccc2[C@]23CCC(=O)N(Cc4cc(OC)c(OC)c(OC)c4)C2=NC(C(=O)OC)=C(C(=O)OC)[C@H]13 |  | inactive | inactive | 
CC1=C[C@@H](COCc2ccccc2)O[C@@]2(C1)C(=O)N(Cc1ccccc1C(F)(F)F)c1ccccc12 |  | inactive | inactive | 
C[C@@H]1CC[C@H]2C(=O)N(Cc3ccc(Cl)cc3)C[C@@H](O)CN2[C@@H]1c1ccc(Br)cc1 | inactive | inactive | inactive | 
C[C@H]1C[C@@H](C)O[C@@]2(C1)C(=O)N(Cc1ccc(F)cc1)c1ccccc12 | inactive | inactive | inactive | 
COC(=O)C(C(=O)OC)[C@@H]1O[C@@]23COC=C[C@]2(C)[C@@H]3c2ccccc21 | inactive | inactive | inactive | 
CC(C)[C@@H](OCc1ccccc1)[C@H](C)CON=C1[C@H]2CCn3c(=O)n(-c4ccccc4)c(=O)n3[C@@H]2[C@H](O)[C@@H]2O[C@H]12 | inactive | inactive |  | 
COc1ccc2c(c1)C[C@@H](C)O[C@]21C(=O)Nc2ccccc21 | inactive | inactive | inactive | 
C=CCN=C1NC(c2cccc(C(F)(F)F)c2)C(C(=O)OC)=C(C)N1CC (centres undefined) | inactive | inactive | inactive | 
CCN1C(=S)NC(c2cccs2)C(C(=O)OC)=C1C (centres undefined) | inactive | inactive | inactive | 
CCN1C(=NCc2cccc(C(F)(F)F)c2)NC(c2ccccc2)C(C(=O)OC)=C1C (centres undefined) | inactive | inactive |  | 
COC(=O)C1=C(C)N(Cc2ccccc2)C(=NCCc2cccnc2)NC1c1ccccc1 (centres undefined) | inactive | inactive |  | 
C#CCN1C(=O)[C@]2(O[C@H](COc3ccccc3)CC3=CCCC32)c2c(Br)cccc21 (some centres undefined) | inactive | inactive |  | 
COC(=O)C1=C(C)N(Cc2ccccc2)C(=NCCc2c[nH]c3ccccc23)NC1c1cccc(F)c1 (centres undefined) | inactive | inactive | inactive | 
C[C@@H]1C=CCC(=O)N[C@@H](c2ccc3ccccc3c2)[C@H](C)C=CCC(=O)N[C@@H]1c1ccc2ccccc2c1 |  | inactive | inactive | 
O=C(OCc1cc(=O)n2c3c(sc2n1)CCCC3)c1cccc(NC(=O)c2ccccc2F)c1 |  |  |  | 59100 nM (active)
COc1ccc([C@]23Cc4cc(C#N)ccc4[C@H](O2)c2c(cc(C)n(-c4ccccc4)c2=O)O3)cc1 |  | inactive | inactive | 
CC(=O)NC(CC(C)C)C(=O)NC(CC(C)C)C(=O)NC(C=O)CCCN=C(N)N (centres undefined) |  |  |  | inactive
NC(N)=Nc1ccc(O[C@H]2C[C@@H](Oc3ccc(N=C(N)N)cc3)[C@H](N=C(N)N)C[C@@H]2N=C(N)N)cc1 |  |  |  | 1260 nM (active)
C[C@]12C[C@@](C)(C=C1C=Cc1ccccc1)C(=O)C[C@H]2c1ccccc1 |  | inactive | inactive | 
COc1cccc([C@H]2NC(=O)CC=C[C@H](C)[C@@H](c3cccc(OC)c3)NC(=O)CC=C[C@H]2C)c1 |  | inactive | inactive | 
CCCCCCCCCC(=O)N[C@H](CCCN=C(N)N)C(=O)N[C@@H](C(=O)N[C@H](CCCCN)C(=O)N[C@@H](CCCN=C(N)N)C(=O)CCl)C(C)C |  |  |  | 89.1 nM (active)
